From PubChem BioAssay (NCATS)
Records with an inconclusive call do not appear. Entries that show only a call come without a potency. Active and inactive are the calls of the source. Calls follow the shape of the dose curve; as a rule, active = well fitted curve in the direction sought with a large enough effect; inconclusive = small, poorly fitted or top-dose-only effect, or another doubt; inactive = no such curve, though single readings can be large; an effect the other way counts as inactive or inconclusive.

How the values were obtained:
[1] = qHTS to identify inhibitors of the type 1 interferon - major histocompatibility complex class I in skeletal muscle: primary screen against the NCATS Pharmaceutical Collection (AID 1347407);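 also: luminescence of HiBiT knocked into endogenous HLA-B as interferon-induced MHC class I level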; also: potency is read from the fitted curve at half-maximal effect
Outline: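 HLA-B HiBiT myoblasts, dexamethasone-free growth medium + 4 ng/ml IFN-b; compounds pinned 1 h after seeding, […] from 46 uM; 24 h, 37 C, 5% CO2; lytic HiBiT detection, 10 min RT, luminescence.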

[2] = qHTS to identify inhibitors of the type 1 interferon - major histocompatibility complex class I in skeletal muscle: primary screen against the NCATS Mechanism Interrogation Plate v5.0 (MIPE) Libary (AID 1347411); also: nearly all actives have a fitted effect of over 65% in size; also: potency is read from the fitted curve at half-maximal effect
Outline: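 Immortalized human C25cl48 myoblasts with HiBit knocked into endogenous HLA-B*08:01 were stimulated with 4.0 ng/ml IFN-beta and exposed to compounds (11-point 1:3 titration, top 46 uM final) for 24 hrs at 37 C; HiBiT lytic luminescence measured.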

[3] = target: Protein phosphatase 1D (Homo sapiens) (UniProt O15297); experiment: RapidFire Mass Spectrometry qHTS Assay for Modulators of WT P53-Induced Phosphatase 1 (WIP1) (AID 1347424);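 also: amount of dephosphorylated VEPPL-S-QETFS peptide product formed by WIP1; series mostly up to about 63 µM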
Protein phosphatase 1D (Homo sapiens), sequence (O15297 whole entry, looked up): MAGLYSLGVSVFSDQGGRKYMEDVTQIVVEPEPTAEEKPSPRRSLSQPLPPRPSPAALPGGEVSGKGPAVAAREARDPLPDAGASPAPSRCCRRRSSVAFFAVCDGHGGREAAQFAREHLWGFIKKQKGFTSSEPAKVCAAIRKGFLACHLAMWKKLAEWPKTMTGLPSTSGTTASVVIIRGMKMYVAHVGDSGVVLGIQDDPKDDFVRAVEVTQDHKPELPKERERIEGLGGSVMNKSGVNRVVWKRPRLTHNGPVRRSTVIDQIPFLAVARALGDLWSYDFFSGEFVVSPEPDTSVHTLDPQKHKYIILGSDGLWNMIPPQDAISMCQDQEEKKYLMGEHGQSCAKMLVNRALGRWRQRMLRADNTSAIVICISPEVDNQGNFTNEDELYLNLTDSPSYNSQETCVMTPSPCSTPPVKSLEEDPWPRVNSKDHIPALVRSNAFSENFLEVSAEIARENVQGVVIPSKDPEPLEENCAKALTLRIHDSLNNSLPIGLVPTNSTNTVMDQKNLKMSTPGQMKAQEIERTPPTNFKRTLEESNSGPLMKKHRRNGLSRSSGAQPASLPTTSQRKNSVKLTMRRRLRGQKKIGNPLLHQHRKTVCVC
Outline: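 10 nM WIP1 + cpd, 1 h RT; + 2 uM VEPPL-pS-QETFS, 5 min RT; stop 0.5% formic acid; labelled product standard 1 uM; RapidFire MS. Buffer 50 mM Tris pH 7.5, 30 mM MgCl2, 1 mM TCEP.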

[4] = target: Protein phosphatase 1D (Homo sapiens) (UniProt O15297); experiment: Rhodamine-PBP qHTS Assay for Modulators of WT P53-Induced Phosphatase 1 (WIP1) (AID 1347425)
Outline: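 5 nM WIP1 + 10 uM Rh-PBP, 50 mM Tris pH 7.5, 30 mM MgCl2, 1 mM TCEP, 0.1 mM EGTA, BSA; cpds pinned, 1 hr RT; + 10 uM phosphopeptide; fluorescence 1-min reads x 11 min; delta = f1 - f0.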

[5] = Primary qHTS for inhibitors of La Crosse Virus (LACV) - induced cell death in SH-SY5Y cells (AID 1508616);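 also: top concentration of the series differs between compounds; higher means more rescue of cells from virus-induced death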
Outline: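 Luminescent ATP readout (ATPLite 1step, 5 min room temperature) measured rescue from LACV-induced death after 6 days of infection at 0.01 MOI; normalized to infected DMSO wells and uninfected DMSO wells.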

[6] = qHTS to identify inhibitors of the type 1 interferon - major histocompatibility complex class I in skeletal muscle: primary screen against the NCATS LOPAC collection (AID 1347405);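 also: lytic HiBiT luminescence reporting HLA-B protein level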
Outline: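 Immortalized human C25cl48 myoblasts with HiBiT knocked into endogenous HLA-B*08:01 were stimulated with 4.0 ng/ml IFN-beta and given compounds in a 7-point, 1:4.3 titration from 46 uM final; after 24 hrs, lytic HiBiT luminescence was read.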

[7] = qHTS for inhibitors of adenylyl cyclases using a fission yeast platform: a pilot screen against the NCATS LOPAC library (AID 1347410)
Outline: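 Read-out: fbp1-GFP fluorescence by laser scanning cytometry (488 nm laser), a gain of signal when AC/cAMP-PKA signalling is inhibited. Strain CHP2027 expressing AC9, GNAS and PDE4D2; compounds at up to 57 µM; 18 h, 30C.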

[8] = Validation qHTS assay for inhibitors of Activation Induced Cytidine Deaminase (AID): UDG Counterscreen signal (AID 1347427)
Outline: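 Counterscreen read of UDG activity (2 U/mL, 4/3x) in the FRET deamination format with AID (1 uM, 4/3x), DJC20/DJC23 substrates (250 nM, 4x), 4 h at room temperature. NaOH stop, fluorescence at 560 ex/665 em.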

[9] = target: Single-stranded DNA cytosine deaminase (Homo sapiens) (UniProt Q9GZX7); experiment: Validation qHTS assay for inhibitors of Activation Induced Cytidine Deaminase (AID): AID signal (AID 1347429)
Single-stranded DNA cytosine deaminase (Homo sapiens), sequence (Q9GZX7 whole entry, looked up): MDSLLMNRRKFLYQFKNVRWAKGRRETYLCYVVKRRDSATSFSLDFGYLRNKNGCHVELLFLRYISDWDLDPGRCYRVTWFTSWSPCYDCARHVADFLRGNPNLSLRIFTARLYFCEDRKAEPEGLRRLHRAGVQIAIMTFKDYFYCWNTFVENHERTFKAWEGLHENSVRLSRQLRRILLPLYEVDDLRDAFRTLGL
Outline: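 AID and UDG were combined and compounds added at final up to 114 uM, then DJC20/DJC23 FRET substrate was added for 4 hr at room temperature. NaOH was then added for 30 min before fluorescence was read at 540/590 nm.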

Compound | Potency [1] | Potency [2] | outcome [3] | outcome [4] | Potency [5] | outcome [6] | outcome [7] | outcome [8] | outcome [9]
CCn1cc(C(=O)O)c(=O)c2cc(F)c(N3CCNCC3)cc21 | inactive | inactive | inactive | inactive | inactive | – | – | – | –
CC(C)NCC(O)c1ccc(NS(C)(=O)=O)cc1 (stereo not drawn) | – | inactive | – | – | inactive | inactive | inactive | inactive | inactive
NC(=O)c1cccc(N)c1 | – | inactive | – | – | inactive | inactive | inactive | inactive | inactive
CC(C)(C#N)c1cc(Cn2cncn2)cc(C(C)(C)C#N)c1 | inactive | inactive | inactive | inactive | – | – | – | – | –
CCc1cc(C(N)=S)ccn1 | inactive | inactive | inactive | inactive | inactive | – | – | – | –
O=P(O)(O)C(O)(Cc1cccnc1)P(=O)(O)O | inactive | inactive | inactive | inactive | – | – | – | – | –
CCN(CC)CC#CCOC(=O)C(O)(c1ccccc1)C1CCCCC1 (stereo not drawn) | – | – | – | – | inactive | inactive | inactive | inactive | inactive
CC1=C(C(=O)O)N2C(=O)[C@@H](NC(=O)C(N)c3ccccc3)[C@H]2SC1 (stereo partly drawn) | – | – | – | – | inactive | inactive | inactive | inactive | inactive
O=c1oc2c(O)c(O)cc3c(=O)oc4c(O)c(O)cc1c4c23 | inactive | inactive | inactive | inactive | inactive | – | – | – | –
NC(N)=NC(N)=NCCc1ccccc1 | inactive | inactive | inactive | inactive | – | – | – | – | –
CC(C)(Sc1cc(C(C)(C)C)c(O)c(C(C)(C)C)c1)Sc1cc(C(C)(C)C)c(O)c(C(C)(C)C)c1 | inactive | inactive | inactive | inactive | inactive | – | – | – | –
Cn1c(=O)c2c(ncn2CC(O)CO)n(C)c1=O (stereo not drawn) | inactive | inactive | inactive | inactive | – | – | – | – | –
O=C(O)C1CCCN(CCC=C(c2ccccc2)c2ccccc2)C1 (stereo not drawn) | – | inactive | – | – | inactive | inactive | inactive | inactive | inactive
CCN(CC)CCn1c(=O)c(Cc2ccc(OC)cc2)nc2ccccc21 | – | – | – | – | inactive | inactive | inactive | inactive | inactive
CCC(C)(C)c1ccc(CC(C)CN2C[C@@H](C)O[C@@H](C)C2)cc1 (stereo partly drawn) | inactive | inactive | inactive | inactive | inactive | – | – | – | –
O=S(=O)(O)CCS | inactive | inactive | inactive | inactive | – | – | – | – | –
CCOC(=O)c1ccc(C#Cc2ccc3c(c2)C(C)(C)CCS3)nc1 | inactive | inactive | inactive | inactive | inactive | – | – | – | –

Compound | Potency [1] | Potency [2] | outcome [3] | outcome [4] | Potency [5] | outcome [6] | outcome [7] | outcome [8] | outcome [9]
C[C@@H](CN1CC(=O)NC(=O)C1)N1CC(=O)NC(=O)C1 | inactive | inactive | inactive | inactive | – | – | – | – | –
Nc1nc(N)c2nc(CNc3ccc(C(=O)NC(CCC(=O)O)C(=O)O)cc3)cnc2n1 (stereo not drawn) | – | – | – | – | – | inactive | inactive | inactive | inactive
CCCc1cc(C(N)=S)ccn1 | inactive | inactive | inactive | inactive | inactive | – | – | – | –
Nc1nc(F)nc2c1ncn2[C@@H]1O[C@H](CO)[C@@H](O)[C@@H]1O | inactive | inactive | inactive | inactive | – | – | – | – | –
CN(C)c1ccc(C(=C2C=CC(=[N+](C)C)C=C2)c2ccc(N(C)C)cc2)cc1 | 9.38 µM (active) | 3.7 µM (active) | inactive | inactive | – | – | – | – | –
CNS(=O)(=O)CCc1ccc2[nH]cc(C3CCN(C)CC3)c2c1 | inactive | – | inactive | inactive | inactive | inactive | inactive | – | –
NC(=O)c1ccc2[nH]ccc2c1 | – | inactive | – | – | inactive | inactive | inactive | inactive | inactive
CCCCOc1ccc(CC(=O)NO)cc1 | inactive | inactive | inactive | inactive | inactive | – | – | – | –
CC(C)C1CCC(C(=O)N[C@H](Cc2ccccc2)C(=O)O)CC1 (stereo partly drawn) | inactive | inactive | inactive | inactive | inactive | – | – | – | –
O=C(NCC1CN(c2ccc(N3CCOCC3=O)cc2)C(=O)O1)c1ccc(Cl)s1 (stereo not drawn) | inactive | inactive | inactive | inactive | – | – | – | – | –
OCc1ccc(-c2nn(Cc3ccccc3)c3ccccc23)o1 | – | – | – | – | inactive | inactive | inactive | inactive | inactive
Oc1c(Cl)cc(Cl)c2cccnc12 | inactive | 23.4 µM (active) | inactive | inactive | – | – | – | – | –
CC1CC2C3CCC4=CC(=O)C=C[C@]4(C)[C@@]3(F)[C@@H](O)C[C@]2(C)[C@@]1(O)C(=O)CO (stereo partly drawn) | – | – | – | – | inactive | inactive | inactive | inactive | inactive
NS(=O)(=O)c1cc2c(cc1Cl)NC(C(Cl)Cl)NS2(=O)=O (stereo not drawn) | inactive | inactive | inactive | inactive | inactive | – | – | – | –
CCN1CCCC1CNC(=O)c1cc(S(N)(=O)=O)ccc1OC (stereo not drawn) | – | – | – | – | inactive | inactive | inactive | inactive | inactive
CCCOc1ccc(C(=O)OCCN(CC)CC)cc1N | inactive | inactive | inactive | inactive | – | – | – | – | –
O=C(O)c1ccc(-n2nc(-c3ccccc3O)nc2-c2ccccc2O)cc1 | inactive | inactive | inactive | inactive | inactive | – | – | – | –
